8 molecules from PubChem BioAssay (EPA / NIEHS) can be followed below.

Each structure is given as a SMILES string. The source made the active and inactive calls. Rule for the calls: active = hit-call score of the fitted dose curve at least 0.9, where 1 is the maximum; inactive = score below 0.9.

The term AC50 denotes the concentration at which the activity in the assay is half-maximal.

Assay [1] deals with Transcription factor E2F1 (Homo sapiens) (UniProt Q01094). Briefly: ATG_E2F_CIS: Attagene CIS-FACTORIAL HepG2 Assay for human E2F Transcription Factor 1 (AID 2282935). Particulars: HepG2 Attagene cis-reporter, E2F reporter RNA transcripts; actives raise or lower the signal. The method in brief:
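Transient MRTU transfection of HepG2; 24 h compound exposure; RNA → oligo(dT) RT → PCR → FAM label → HpaI cut → CE fluorescence. Gain/loss of signal fit against DMSO.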

A short description of assay [2]: ATG_E_Box_CIS: Attagene CIS-FACTORIAL HepG2 Assay for human Enhancer Box (E-box) (AID 2282936). Particulars: HepG2 E-box cis-reporter transcription, actives raise or lower the signal. In short, it runs like this: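 Transiently transfected HepG2, endogenous TF-driven reporters, 24 h dosing. Readout: RT-PCR plus capillary electrophoresis of fluorescent reporter fragments. Gain or loss of signal fitted bidirectionally against DMSO baseline.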

Assay [3] in a line: ATG_M_61_CIS: Attagene CIS-FACTORIAL HepG2 Assay for M61 Transcription Factor (Internal Marker) (AID 2282937). The note with it: HepG2 Attagene CIS-FACTORIAL M61 internal marker reporter; actives raise or lower the signal. In short, it runs like this:
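Readout: fluorescent reporter mRNA fragments resolved by capillary electrophoresis after RT-PCR. Transiently transfected human HepG2 cells carried MRTU constructs reporting endogenous TF activity; 24 h chemical exposure; gain or loss of signal fitted relative to DMSO.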

The nature of assay [4]: ATG_EGR_CIS: Attagene CIS-FACTORIAL HepG2 Assay for human Early Growth Response 1 (EGR1) (AID 2282938). The note with it: HepG2 Attagene CIS-FACTORIAL EGR reporter mRNA; actives raise or lower the signal. In short, it runs like this:
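Read-out: fluorescent reporter-mRNA fragments resolved by capillary electrophoresis after RT-PCR, 24 h post-dose in transiently transfected HepG2. Endogenous transcription-factor activity reported via cis-element-regulated reporter units; gain or loss fitted relative to DMSO.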

A short description of assay [5]: ATG_M_19_CIS: Attagene CIS-FACTORIAL HepG2 Assay for M19 Transcription Factor (Internal Marker) (AID 2282939). Particulars: HepG2 Attagene CIS-FACTORIAL M19 internal marker reporter; actives raise or lower the signal. The method in brief:
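In this multiplexed cell assay, transiently transfected HepG2 reporter units report endogenous transcription-factor activity; after 24 hours of treatment, labelled reporter cDNA fragments are quantified by capillary electrophoresis and fitted bidirectionally against DMSO.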

Assay [6] can be described thus: ATG_ERE_CIS: Attagene CIS-FACTORIAL HepG2 Assay for Estrogen Response Element (ERE) (AID 2282940). Particulars: HepG2 ERE cis-reporter, Attagene RNA transcript; actives raise or lower the signal. The method in brief:
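Measuring endogenous transcription factor output, the assay doses transfected HepG2 cells for 24 hours and quantifies reporter transcripts by fluorescent RT-PCR and capillary electrophoresis, with DMSO as baseline.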

Assay [7] in a line: ATG_Ets_CIS: Attagene CIS-FACTORIAL HepG2 Assay for human Erythroblast Transformation Specific (ETS) (AID 2282941). Particulars: HepG2 ETS cis-reporter transcription, actives raise or lower the signal. The method in brief:
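Bidirectional fit versus DMSO of reporter mRNA signal, detected by RT-PCR and capillary electrophoresis in HepG2 cells transiently transfected with cis-element reporters and dosed 24 h.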

For assay [8], the target named is Hepatocyte nuclear factor 3-beta (Homo sapiens) (UniProt Q9Y261). Nature of the assay: ATG_FoxA2_CIS: Attagene CIS-FACTORIAL HepG2 Assay for human Forkhead box A2 (FOXA2) (AID 2282942). The note with it: HepG2 cis-reporter transcription factor activity, 24 h; actives raise or lower the signal. In short, it runs like this: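 Readout: fluorescent reporter transcripts resolved by capillary electrophoresis after RT-PCR. Transiently transfected HepG2, 24 h compound exposure, endogenous TF activity at cis promoter elements. Gain or loss of signal fitted relative to DMSO.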
Chain of Hepatocyte nuclear factor 3-beta (Homo sapiens) (Q9Y261 whole entry, looked up): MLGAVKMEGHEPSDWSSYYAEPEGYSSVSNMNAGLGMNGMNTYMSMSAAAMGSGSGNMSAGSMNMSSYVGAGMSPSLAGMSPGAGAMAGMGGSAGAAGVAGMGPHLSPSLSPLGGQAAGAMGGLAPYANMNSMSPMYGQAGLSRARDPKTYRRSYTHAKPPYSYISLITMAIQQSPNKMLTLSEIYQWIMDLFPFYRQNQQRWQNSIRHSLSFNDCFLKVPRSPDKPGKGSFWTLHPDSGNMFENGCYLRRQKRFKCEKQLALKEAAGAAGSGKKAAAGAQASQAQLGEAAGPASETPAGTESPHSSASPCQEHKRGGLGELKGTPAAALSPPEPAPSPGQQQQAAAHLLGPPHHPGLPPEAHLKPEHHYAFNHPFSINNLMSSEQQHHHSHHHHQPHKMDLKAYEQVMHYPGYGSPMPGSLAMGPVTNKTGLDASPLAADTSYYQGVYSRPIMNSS

Assay [9] can be described thus: ATG_GATA_CIS: Attagene CIS-FACTORIAL HepG2 Assay for human GATA Binding Protein (AID 2282944). The note with it: HepG2 GATA cis-element reporter, Attagene multiplex mRNA; actives raise or lower the signal. The method in brief:
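Measures endogenous transcription factor-driven reporter mRNA in HepG2 cells transiently carrying cis-regulated constructs. 24 h dosing; RNA via oligo(dT) reverse transcription, PCR, HpaI digestion, capillary electrophoresis; fitted relative to DMSO.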

Assay [10] can be described thus: ATG_GLI_CIS: Attagene CIS-FACTORIAL HepG2 Assay for human Zinc Finger Protein GLI1 (AID 2282945). Particulars: HepG2, Attagene cis-factorial reporter mRNA, GLI element; actives raise or lower the signal. In short, it runs like this: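 Transiently transfected HepG2 cells report endogenous transcription factor activity via cis-element-driven reporter units. After 24 h compound exposure, reporter mRNA was measured by RT-PCR with capillary electrophoresis; bidirectional fitting against DMSO baseline.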

The nature of assay [11]: ATG_GRE_CIS: Attagene CIS-FACTORIAL HepG2 Assay for human Glucocorticoid Response Elements (GRE) (AID 2282947). Particulars: HepG2 GRE cis-reporter, Attagene multiplex mRNA; actives raise or lower the signal. The method in brief: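 Read-out: fluorescent reporter-transcript fragments separated by capillary electrophoresis after RT-PCR. Transiently transfected HepG2 cells carrying cis-element-driven reporter units were dosed for 24 h; gain or loss of signal fitted against DMSO control.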

Assay [12] in a line: ATG_ISRE_CIS: Attagene CIS-FACTORIAL HepG2 Assay for human Interferon Regulatory Factor 1 (IRF1) binding to an Interferon-Stimulated Response Element (ISRE) (AID 2282948). The note with it: HepG2 ISRE cis-reporter (Attagene), mRNA transcription readout; actives raise or lower the signal. The method in brief: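 Uses HepG2 liver cells transfected with cis-regulated reporters and measures mRNA 24 h post-dosing through RT-PCR, primer-extension labelling and capillary electrophoresis, with DMSO as negative control.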

Assay [13] can be described thus: ATG_M_32_CIS: Attagene CIS-FACTORIAL HepG2 Assay for M32 Transcription Factor (Internal Marker) (AID 2282949).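 Note: background control marker of the multiplexed CIS panel rather than a real target.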 The note with it: HepG2 Attagene cis-factorial M32 reporter, mRNA; actives raise or lower the signal. In short, it runs like this: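 Transient MRTU transfection of HepG2; 24 h compound treatment; TriZol RNA, oligo(dT) RT, reporter PCR, 6-FAM primer extension, HpaI cut, CE. Gain/loss of signal vs DMSO.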

Assay [14] in a line: ATG_M_06_CIS: Attagene CIS-FACTORIAL HepG2 Assay for M06 Transcription Factor (Internal Marker) (AID 2282950). The note with it: HepG2 Attagene CIS-FACTORIAL M06 internal marker reporter; actives raise or lower the signal. The method in brief: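 One of many multiplexed endpoints: HepG2 reporter mRNA after 24 h dosing, detected by RT-PCR and capillary electrophoresis fluorescence; gain or loss of signal analysed against DMSO.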

For assay [15], the target named is Hypoxia-inducible factor 1-alpha (Homo sapiens) (UniProt Q16665). Briefly: ATG_HIF1a_CIS: Attagene CIS-FACTORIAL HepG2 Assay for human Hypoxia Inducible Factor 1 (HIF1A) (AID 2282951). The note with it: HepG2 Attagene cis-factorial HIF1a reporter transcription; actives raise or lower the signal. In short, it runs like this:
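RT-PCR/capillary electrophoresis fluorescence readout of reporter transcripts from endogenous-TF-driven cis elements in transfected HepG2 cells, 24 h exposure; activity fitted in both directions against DMSO controls.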

The target in assay [16] is Hepatocyte nuclear factor 6 (Homo sapiens) (UniProt Q9UBC0). Briefly: ATG_HNF6_CIS: Attagene CIS-FACTORIAL HepG2 Assay for human Hepatocyte Nuclear Factor 6 (HNF6) (AID 2282952). The note with it: HepG2 Attagene cis-factorial HNF6 reporter transcription; actives raise or lower the signal. In short, it runs like this: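 First, HepG2 cells were transfected with the multiplexed cis reporter library and dosed with chemical for 24 h. Next, RNA was reverse-transcribed, PCR-amplified and fluorescently labelled. Finally, HpaI-digested fragments were read by capillary electrophoresis.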
Chain of Hepatocyte nuclear factor 6 (Homo sapiens) (Q9UBC0 whole entry, looked up, the tested form may be a part): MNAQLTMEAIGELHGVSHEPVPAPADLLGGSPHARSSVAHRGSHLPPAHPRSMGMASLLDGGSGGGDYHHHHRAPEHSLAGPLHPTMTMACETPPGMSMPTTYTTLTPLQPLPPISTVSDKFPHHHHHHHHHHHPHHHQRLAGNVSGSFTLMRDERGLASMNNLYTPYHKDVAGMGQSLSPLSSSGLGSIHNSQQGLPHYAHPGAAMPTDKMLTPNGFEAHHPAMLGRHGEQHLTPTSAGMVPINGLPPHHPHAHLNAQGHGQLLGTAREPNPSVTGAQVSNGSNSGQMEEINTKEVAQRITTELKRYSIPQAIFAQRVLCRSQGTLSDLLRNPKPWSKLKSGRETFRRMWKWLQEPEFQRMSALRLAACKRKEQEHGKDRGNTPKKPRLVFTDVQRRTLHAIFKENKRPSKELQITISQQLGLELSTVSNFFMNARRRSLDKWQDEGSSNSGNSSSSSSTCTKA

Assay [17] concerns the target Heat shock factor protein 1 (Homo sapiens) (UniProt Q00613). Nature of the assay: ATG_HSE_CIS: Attagene CIS-FACTORIAL HepG2 Assay for human Heat Shock Transcription Factor 1 (HSE) (AID 2282953). Particulars: HepG2 HSE cis-reporter, Attagene RNA transcription; actives raise or lower the signal. The method in brief:
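Using HepG2 with transfected cis-driven reporter constructs, compound effects on endogenous factor activity are scored as reporter mRNA change at 24 h. Detection: RT-PCR, HpaI digestion, capillary electrophoresis; bidirectional fitting to DMSO.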

Assay [18] can be described thus: ATG_MRE_CIS: Attagene CIS-FACTORIAL HepG2 Assay for human Metal Responsive Element (MRE) (AID 2282954). Particulars: HepG2 MRE cis-reporter transcription, Attagene multiplex; actives raise or lower the signal. In short, it runs like this: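 RT-PCR/capillary electrophoresis readout of reporter mRNA, 24 h post-dosing, in HepG2 cells transfected with multiplexed cis-regulated reporter constructs. Gain or loss of signal fitted bidirectionally against DMSO baseline.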

The nature of assay [19]: ATG_FoxO_CIS: Attagene CIS-FACTORIAL HepG2 Assay for human Forkhead box O (FoxO) (AID 2282943). The note with it: HepG2 Attagene cis-reporter, FoxO element, mRNA; actives raise or lower the signal. In short, it runs like this: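 Read-out: fluorescence of 6-FAM-labelled reporter cDNA fragments resolved by capillary electrophoresis. Transiently transfected HepG2 cells were dosed for 24 h; activity fitted in both directions relative to DMSO controls.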

For assay [20], the target named is Bile acid receptor (Homo sapiens) (UniProt Q96RI1). Nature of the assay: ATG_IR1_CIS: Attagene CIS-FACTORIAL HepG2 Assay for human Nuclear Receptor Subfamily 1 Group H Member 4 (NR1H4), IR1 submotif (AID 2282946). The note with it: IR1 reporter transcription, actives raise or lower the signal. The method in brief:
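Fluorescence of capillary-separated, HpaI-digested RT-PCR reporter products gave IR1-element mRNA induction in HepG2 cells 24 h after dosing. Endogenous transcription factors drove the cis-regulated reporters; activity was fitted bidirectionally against DMSO.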

Chain of Transcription factor E2F1 (Homo sapiens) (Q01094 whole entry, looked up): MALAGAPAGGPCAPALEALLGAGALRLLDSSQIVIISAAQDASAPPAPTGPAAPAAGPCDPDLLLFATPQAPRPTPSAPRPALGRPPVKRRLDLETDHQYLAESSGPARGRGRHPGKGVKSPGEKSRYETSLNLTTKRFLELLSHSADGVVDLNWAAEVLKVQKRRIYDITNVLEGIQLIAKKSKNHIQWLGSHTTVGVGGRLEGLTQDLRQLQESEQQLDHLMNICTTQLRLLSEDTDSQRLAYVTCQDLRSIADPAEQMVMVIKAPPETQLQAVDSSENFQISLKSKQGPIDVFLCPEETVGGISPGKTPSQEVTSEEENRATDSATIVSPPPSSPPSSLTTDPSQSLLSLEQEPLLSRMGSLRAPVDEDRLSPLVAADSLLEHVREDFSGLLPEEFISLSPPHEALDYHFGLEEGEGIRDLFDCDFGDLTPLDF
Chain of Heat shock factor protein 1 (Homo sapiens) (Q00613 whole entry, looked up): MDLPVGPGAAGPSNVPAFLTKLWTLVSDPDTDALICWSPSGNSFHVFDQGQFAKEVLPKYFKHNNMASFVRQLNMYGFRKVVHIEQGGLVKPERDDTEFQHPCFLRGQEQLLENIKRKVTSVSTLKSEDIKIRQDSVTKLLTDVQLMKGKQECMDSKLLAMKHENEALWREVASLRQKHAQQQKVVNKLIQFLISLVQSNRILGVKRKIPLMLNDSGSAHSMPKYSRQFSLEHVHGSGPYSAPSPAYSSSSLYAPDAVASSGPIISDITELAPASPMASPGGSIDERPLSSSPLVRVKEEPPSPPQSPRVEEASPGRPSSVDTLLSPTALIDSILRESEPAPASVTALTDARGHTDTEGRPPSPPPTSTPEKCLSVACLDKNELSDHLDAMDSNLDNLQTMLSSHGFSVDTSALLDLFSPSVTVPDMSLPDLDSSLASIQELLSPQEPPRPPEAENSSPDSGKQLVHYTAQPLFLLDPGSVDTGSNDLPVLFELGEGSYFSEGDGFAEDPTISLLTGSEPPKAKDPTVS
Chain of Hypoxia-inducible factor 1-alpha (Homo sapiens) (Q16665 whole entry, looked up): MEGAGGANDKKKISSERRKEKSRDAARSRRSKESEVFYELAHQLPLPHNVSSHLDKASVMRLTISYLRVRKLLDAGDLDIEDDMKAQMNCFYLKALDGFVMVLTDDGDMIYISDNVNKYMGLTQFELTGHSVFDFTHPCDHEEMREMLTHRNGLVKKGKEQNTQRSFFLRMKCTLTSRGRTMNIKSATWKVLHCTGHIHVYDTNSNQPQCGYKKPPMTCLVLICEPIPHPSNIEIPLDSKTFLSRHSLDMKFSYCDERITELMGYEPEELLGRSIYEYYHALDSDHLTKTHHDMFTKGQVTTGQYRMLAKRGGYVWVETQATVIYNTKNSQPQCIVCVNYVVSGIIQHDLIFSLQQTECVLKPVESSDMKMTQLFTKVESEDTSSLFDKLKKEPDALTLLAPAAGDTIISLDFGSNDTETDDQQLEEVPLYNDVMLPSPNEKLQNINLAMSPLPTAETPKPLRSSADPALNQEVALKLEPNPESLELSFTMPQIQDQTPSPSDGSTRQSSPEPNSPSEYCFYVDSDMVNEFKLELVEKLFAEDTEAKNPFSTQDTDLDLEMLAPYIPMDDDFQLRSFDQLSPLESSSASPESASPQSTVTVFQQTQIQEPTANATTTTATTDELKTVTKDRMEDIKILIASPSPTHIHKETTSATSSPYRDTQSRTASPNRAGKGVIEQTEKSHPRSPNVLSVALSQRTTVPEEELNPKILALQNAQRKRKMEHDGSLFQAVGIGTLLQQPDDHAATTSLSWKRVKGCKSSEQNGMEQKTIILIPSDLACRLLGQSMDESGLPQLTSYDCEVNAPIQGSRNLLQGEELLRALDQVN
Chain of Bile acid receptor (Homo sapiens) (Q96RI1 whole entry, looked up): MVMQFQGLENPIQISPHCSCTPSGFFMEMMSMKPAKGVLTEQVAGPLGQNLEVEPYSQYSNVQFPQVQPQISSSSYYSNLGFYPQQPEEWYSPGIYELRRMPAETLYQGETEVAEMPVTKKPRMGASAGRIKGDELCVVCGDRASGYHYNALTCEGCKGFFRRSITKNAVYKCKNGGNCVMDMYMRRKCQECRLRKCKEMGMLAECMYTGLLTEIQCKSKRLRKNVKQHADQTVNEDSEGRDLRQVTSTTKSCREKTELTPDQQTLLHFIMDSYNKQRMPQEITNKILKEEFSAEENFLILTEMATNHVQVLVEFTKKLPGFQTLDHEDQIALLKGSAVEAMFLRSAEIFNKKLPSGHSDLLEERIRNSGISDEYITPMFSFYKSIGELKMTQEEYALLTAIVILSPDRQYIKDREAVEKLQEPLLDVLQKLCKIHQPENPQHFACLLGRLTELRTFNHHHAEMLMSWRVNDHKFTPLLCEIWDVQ

Take `c1ccc2c(c1)[nH]c1ccccc12`: the outcome in assay [1], in [2], in assay [3], in assay [4], in assay [5] and in assay [6] was inactive. The call in assay [7], in [8], in assay [9], in [10], in assay [11] and in [12] was inactive. Further, the call in assay [13], in assay [14], in [15], in [16], in assay [17] and in assay [18] was inactive.

For the molecule `C=CC(=O)O[C@H]1C[C@@H]2CC[C@@]1(C)C2(C)C`, the molecule was classed as inactive in [1], in assay [3], in [7], in [8], in [19] and in [9]. Moreover, the result in assay [20], in assay [11], in [14], in assay [15], in assay [16] and in assay [18] was inactive. Moreover, the AC50 is 25.3 µM (active) in assay [2]; 100 µM (active) in [4]; 24.9 µM (active) in assay [6]; 186 µM (active) in assay [10]; 150 µM (active) in assay [13]; 161 µM (active) in [17].

Regarding `CCCC(C)C(=O)OCC` (centres undefined), the molecule was classed as inactive in [1], in assay [2], in assay [3], in assay [4], in assay [5] and in assay [6]. Also, the molecule was classed as inactive in assay [7], in [8], in assay [9], in [10], in assay [11] and in assay [13]. The outcome in assay [14], in [16], in assay [17] and in [18] was inactive.

`O=C(O)CCCC(=O)O`: the molecule was classed as inactive in assay [1], in [2], in assay [3], in assay [4], in [5] and in assay [6]. In addition, the call in assay [7], in assay [8], in [9], in assay [10], in assay [11] and in assay [12] was inactive. Besides, the call in assay [14], in [15], in assay [16] and in [18] was inactive.

`Cc1c(O)cccc1O`: the result in assay [1], in assay [2], in [3], in [4], in assay [5] and in assay [7] was inactive. Besides, the molecule was called inactive in [8], in [9], in [10], in [20], in assay [12] and in assay [13]. The result in assay [14], in assay [15], in [16], in assay [17] and in assay [18] was inactive. Also, the AC50 in assay [6] was 61.4 µM (active).

`CCCCCCCCCCCC(C)=O`: the molecule was classed as inactive in assay [1], in [2], in [3], in assay [4], in [5] and in assay [8]. Also, the molecule was classed as inactive in assay [9], in [20], in assay [12], in assay [13], in [14] and in [15]. The molecule was classed as inactive in assay [17]. In addition, the AC50 is 1.3 µM (active) in assay [6]; 160 µM (active) in assay [7]; 166 µM (active) in [10]; 123 µM (active) in assay [16]; 179 µM (active) in [18].

As for `CCCCC1CCC(=O)O1` (centres undefined), the molecule was called inactive in assay [1], in [2], in [3], in [4], in [6] and in assay [7]. Moreover, the result in [8], in assay [19], in assay [9], in [10], in assay [11] and in [12] was inactive. In addition, the result in assay [13], in [14], in [15], in assay [16], in assay [17] and in assay [18] was inactive.

Take `CCCCCCOC(=O)CCCCC(=O)OCCCCCC`: the result in assay [1], in [2], in [3], in [4], in assay [7] and in [8] was inactive. In addition, the call in [19], in [9], in assay [10], in [20], in [12] and in [13] was inactive. Moreover, the molecule was classed as inactive in assay [14], in [16], in assay [17] and in assay [18]. The half-maximal activity concentration (AC50) in assay [6] is 27.5 µM (active).
